Sampled rows, rich in hits. Any-hit rate of the full collection: about 7.2%.
MARV entry inh = qHTS for inhibitors of binding or entry into cells for Marburg Virus | Marburg virus pseudotyped entry inhibition, cell reporter | Potency, µM (series often up to 37.8 µM), hits mostly inhibitors | 1.8% of 300,000 active | AID 540276, 2011; calls by dose curve; tested in HEK293 cells
FMDV antiviral = High Throughput Screening for Foot and Mouth Disease Virus Antivirals. FMDV antiviral cell-based qHTS. Potency, µM (titrated, usually from 57.9 µM), usual class: inhibitors. 1.2% of 410,000 active; calls by dose curve; tested in HEK293T cells; further: read-out not given here; nearly all actives have a fitted effect of over 45% in size
HCV inhibitor = qHTS Assay for Inhibitors of Hepatitis C Virus (HCV) | Huh7.5.1 HCVcc-Cre infection, luciferase reporter, 44 h | Potency, µM (doses to about 41.8 µM), usual class: inhibitors | 3.4% of 340,000 active | AID 651820, 2012
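After 44 h co-culture of compound, cells and HCVcc-Cre (~0.5 moi), substrate is added for 15 min at room temperature and luciferase measured over 15 sec. Cells were seeded at 1,000/well and pre-cultured 4 h.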
Sm TGR inh = qHTS Assay for the Inhibitors of Schistosoma Mansoni Peroxiredoxins | AID 485364, 2010 | 3% of 360,000 active | Potency, µM (series often up to 114 µM), actives largely listed as inhibitors | purified TGR, DTNB reduction, TNB absorbance 405 nm; further: nearly all actives have a fitted effect of over 60% in size
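TGR 20 nM + NADPH 100 uM (dispensed conc.), cpd preinc 15 min RT; start with NADPH (500 uM addition) then DTNB (15 mM addition). Kinetic TNB absorbance, 405 nm filter. Four-parameter Hill fit across titration.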
RE007 growth inh = qHTS Assay for Inhibitors of the HIV-1 protein Vpr; Potency, µM (doses to about 92.2 µM), actives largely listed as inhibitors; AID 651644, 2012; S. pombe RE007 Vpr strain, BacTiter-Glo ATP luminescence, 24 h; 0.21% of 360,000 active; active means well fitted falling curve with a large enough effect; inconclusive means small, poorly fitted or top-dose-only effect; inactive means no such curve, though single readings can be large or run the other way; further: nearly all actives have a fitted effect of over 50% in size
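Fission yeast strain RE007, carrying one chromosomally integrated HIV-1 vpr copy, was seeded at OD 0.01 in PMG+AL medium with 23 nL pinned compound. After 24 h at 30 °C and 99% humidity, viability was read by BacTiter-Glo luminescence.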
Lassa entry inh = qHTS for Inhibitors of binding or entry into cells for Lassa Virus; Lassa virus pseudotype entry inhibition, cell reporter; Potency, µM (highest dose often 37.9 µM), usual class: inhibitors; 1.2% of 300,000 active; AID 540256, 2011; calls by dose curve; tested in HEK293 cells; further: nearly all actives have a fitted effect of over 50% in size
Hits are given with their value; [ ] = dose if it differs, or a comment. Unless noted, the call rests on the fitted dose curve; in most records, active means well fitted curve in the direction sought with a large enough effect; inconclusive means small, poorly fitted or top-dose-only effect, or another doubt; inactive means no such curve, though single readings can be large; an effect the other way counts as inactive or inconclusive.

How did COc1ccc(CCNC(=O)CSc2cn(CCNC(=O)c3cccc(C(F)(F)F)c3)c3ccccc23)cc1OC do in these assays?
MARV entry inh: inconclusive; FMDV antiviral: 22.4µM; Sm TGR inh: inactive; Lassa entry inh: inconclusive

What do the screens show for `O=C1COc2ccc(N3C(=O)C=CC3=O)cc2N1`?
Sm TGR inh: 0.398µM

What do the screens show for `CC(=O)OC[C@H]1O[C@H](CC=NOCC[C@@H]2C=C[C@@H](OC(C)=O)[C@@H](COC(C)=O)O2)C=C[C@@H]1OC(C)=O`?
MARV entry inh: inactive

How did CCC1c2ccc(C)n2CCN1C(=O)Nc1ccccc1OC (centres undefined) do in these assays?
MARV entry inh: inactive; FMDV antiviral: inactive; HCV inhibitor: inactive; Sm TGR inh: 25µM; RE007 growth inh: inactive; Lassa entry inh: inactive

How did CCc1ccc(CNC(=O)c2cc3c(s2)-c2ccccc2OC3)cc1 do in these assays?
MARV entry inh: inactive; FMDV antiviral: inactive; Sm TGR inh: inactive

How did CSC(=N/N=C(\N)c1cnccn1)SC do in these assays?
MARV entry inh: inactive; FMDV antiviral: inactive; HCV inhibitor: inactive; Sm TGR inh: inactive; RE007 growth inh: inactive; Lassa entry inh: inactive

How did COc1ccccc1C(=O)Nc1ccc2c(c1)nc1n2CCN(Cc2ccccc2)C1 do in these assays?
MARV entry inh: inconclusive; FMDV antiviral: inconclusive; HCV inhibitor: inconclusive; Sm TGR inh: inconclusive; RE007 growth inh: inactive; Lassa entry inh: inconclusive

How did O=C(NCCCN1CCN(c2ccc(F)cc2)CC1)C1COc2ccccc2C1 (centres undefined) do in these assays?
FMDV antiviral: inactive; Sm TGR inh: inactive; Lassa entry inh: inactive

Results for Cc1occc1-c1nnc(SCC(=O)c2c[nH]c3ccccc23)n1C ?
MARV entry inh: inactive; FMDV antiviral: inactive; HCV inhibitor: inactive; Sm TGR inh: 17.8µM; RE007 growth inh: inactive; Lassa entry inh: inactive

Results for Cc1cc(NCCCn2ccnc2)n2nc(C)c(-c3ccccc3)c2n1 ?
MARV entry inh: inactive; FMDV antiviral: inactive; HCV inhibitor: inconclusive; Sm TGR inh: inactive; RE007 growth inh: inactive; Lassa entry inh: inactive

Results for Cc1csc(=Nc2c(C)n(C)n(-c3ccccc3)c2=O)n1Cc1ccccc1 ?
MARV entry inh: inactive; FMDV antiviral: inactive; HCV inhibitor: inactive; Sm TGR inh: inactive; RE007 growth inh: inactive; Lassa entry inh: inactive

Results for CC1CCN(CCCCOc2cccc(Br)c2)CC1 ?
MARV entry inh: inconclusive; FMDV antiviral: inactive; HCV inhibitor: inconclusive; Sm TGR inh: inactive; RE007 growth inh: inactive; Lassa entry inh: inconclusive

How did Cc1ccc(-c2nc3ccccn3c2Nc2ccc3c(c2)OCCO3)o1 do in these assays?
MARV entry inh: inactive; FMDV antiviral: inactive; Sm TGR inh: inactive; Lassa entry inh: inactive

How did COc1cc(=O)n2c(c1C(=O)NCc1ccco1)CCN(C(=O)c1c(F)ccc(F)c1F)CC2 do in these assays?
FMDV antiviral: inactive

Results for CC(C)(C)n1cc(C(=O)c2ccc3ccccc3c2O)cn1 ?
MARV entry inh: 4µM; FMDV antiviral: 16µM; HCV inhibitor: inactive; Sm TGR inh: inactive; RE007 growth inh: inactive; Lassa entry inh: 13µM

How did O=C(CS(=O)c1ccccc1[N+](=O)[O-])Oc1ccc(Br)cc1 (centres undefined) do in these assays?
MARV entry inh: inactive; FMDV antiviral: inactive; HCV inhibitor: inactive; Sm TGR inh: 25µM; RE007 growth inh: inconclusive; Lassa entry inh: inactive

Results for Cc1ccc(NC(=O)CCC(=O)c2cccs2)nc1 ?
MARV entry inh: inactive; FMDV antiviral: inactive; HCV inhibitor: inactive; Sm TGR inh: 50µM; RE007 growth inh: inactive; Lassa entry inh: inactive

Results for OC1(c2cccnc2)CCN(Cc2ccc3c(c2)CN(Cc2cc(F)ccc2F)CCO3)CC1 ?
FMDV antiviral: inactive

How did COc1ccc(-c2csc(N(CCCN(C)C)C(=O)c3ccc(C)cc3)n2)cc1 do in these assays?
MARV entry inh: inconclusive; FMDV antiviral: inactive; HCV inhibitor: 25.1µM; Sm TGR inh: inactive; RE007 growth inh: inactive; Lassa entry inh: inactive

What do the screens show for `CCCCn1nc(NC(=O)CCC)c2cc3cc(OC)ccc3nc21`?
MARV entry inh: inactive; FMDV antiviral: inactive; HCV inhibitor: inactive; Sm TGR inh: inactive; RE007 growth inh: inactive; Lassa entry inh: inactive

What do the screens show for `CCn1cnc2c(Nc3cccc(Cl)c3)nc(N[C@@H]3CCCC[C@H]3N)nc21`?
MARV entry inh: 6.31µM

What do the screens show for `CS(=O)(=O)c1ccc2nc(NC(=O)c3cccs3)sc2c1`?
MARV entry inh: 2.2µM; FMDV antiviral: inactive; HCV inhibitor: inactive; Sm TGR inh: inactive; RE007 growth inh: inconclusive; Lassa entry inh: inconclusive

Results for COc1ccc(-c2csc(=NCCO)n2-c2ccccc2)cc1 ?
MARV entry inh: inconclusive; FMDV antiviral: 18µM; HCV inhibitor: inconclusive; Sm TGR inh: inactive; RE007 growth inh: inactive; Lassa entry inh: inactive

What do the screens show for `COCC(C)n1c(SCC(=O)c2cc(C)n(C)c2C)nc2ccccc2c1=O` (centres undefined)?
MARV entry inh: inconclusive; FMDV antiviral: inconclusive; HCV inhibitor: inconclusive; Sm TGR inh: inactive; RE007 growth inh: inactive

What do the screens show for `Oc1ccc2ccccc2c1CNc1ccccn1`?
FMDV antiviral: inactive; HCV inhibitor: inactive; Sm TGR inh: 2.24µM; RE007 growth inh: inactive

What do the screens show for `CCOc1ccc2nc(NC(=O)CSc3cn[nH]n3)sc2c1`?
MARV entry inh: inconclusive; FMDV antiviral: inactive; HCV inhibitor: inconclusive; Sm TGR inh: inactive; RE007 growth inh: inactive; Lassa entry inh: inconclusive

Results for COc1ccccc1NS(=O)(=O)c1cc(NC(=O)c2cc(=O)[nH]c3ccccc23)ccc1N1CCOCC1 ?
FMDV antiviral: inactive; HCV inhibitor: 25µM; Sm TGR inh: inactive; RE007 growth inh: inactive

What do the screens show for `CCOc1ccc(C(=O)CN2C(=O)NC3(CCCc4ccccc43)C2=O)cc1` (centres undefined)?
FMDV antiviral: inactive; RE007 growth inh: inactive

What do the screens show for `O=C(O)C1=C[C@@H](c2ccc(C(F)(F)F)cc2)C[C@@H](OCc2ccc(CO)cc2)O1`?
FMDV antiviral: inactive; HCV inhibitor: inactive; Sm TGR inh: 40µM; RE007 growth inh: inactive

How did O=C(COc1ccccc1Cl)Nc1ccc(-c2nc3ccccc3s2)cc1 do in these assays?
FMDV antiviral: inactive; Sm TGR inh: inactive; Lassa entry inh: inactive

How did CCOC(=O)C1(Cc2ccc(OC)cc2)CCN(S(C)(=O)=O)CC1 do in these assays?
MARV entry inh: inactive; FMDV antiviral: inactive; HCV inhibitor: inactive; Sm TGR inh: inactive; RE007 growth inh: inactive; Lassa entry inh: inactive

What do the screens show for `C[C@@H]1CC[C@H]2C(=O)N(Cc3ccccc3)C[C@@H](O)CN2[C@@H]1c1cccc(Br)c1`?
MARV entry inh: inactive; Lassa entry inh: inactive

Screening data (PubChem BioAssay)
